Experimental data as given in PubChem BioAssay (NCI).
About 79,000 compounds went through this panel and 15% of them were active in at least one assay; those are over-represented in the sample as a whole. A number with no mark means an inactive call. Activity calls are given as the source filed them. Cut-off read from the data, not from the text of the source: active = growth inhibition above about 70%; inactive = the rest.

Tests used:
[1] = NCI Yeast Anticancer Drug Screen. Data for the rad50 strain (AID 155);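 note: 0% = growth of vehicle-only cultures of the same strain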; settings: S. cerevisiae rad50 strain growth inhibition, stronger effect = higher value
In short: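 Growth of the mutant yeast was measured after compound exposure and referenced to vehicle-treated cultures.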

[2] = NCI Yeast Anticancer Drug Screen. Data for the mec2-1 strain (AID 157); settings: S. cerevisiae mec2-1 strain, stronger effect = higher value
In short: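 Cells of the genetically defined mec2-1 yeast strain are incubated with test compound. Inhibition of growth is calculated against vehicle-treated controls.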

[3] = NCI Yeast Anticancer Drug Screen. Data for the sgs1 mgt1 strain (AID 161);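 note: 0% = growth of cultures given vehicle only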; settings: S. cerevisiae sgs1 mgt1 strain, stronger effect = higher value
In short: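 Inhibition of yeast growth, normalised to vehicle-treated controls, is reported for a strain bearing genetic alterations in DNA damage repair.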

[4] = NCI Yeast Anticancer Drug Screen. Data for the cln2 rad14 strain (AID 165);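 note: 0% = growth equal to vehicle treated cultures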; settings: S. cerevisiae cln2 rad14 strain, stronger effect = higher value
In short: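 The screen exposed genetically defined yeast (cln2 rad14) to test compounds and scored growth inhibition relative to vehicle-treated controls.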

[5] = NCI Yeast Anticancer Drug Screen. Data for the bub3 strain (AID 167); settings: S. cerevisiae bub3 mutant strain, stronger effect = higher value
In short: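 Whole-cell yeast assay. The mutant strain was incubated with compounds, and growth inhibition was determined by comparison with vehicle-treated cells.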

[6] = NCI Yeast Anticancer Drug Screen. Data for the mlh1 rad18 strain (AID 175); settings: S. cerevisiae mlh1 rad18 strain growth inhibition, stronger effect = higher value
In short: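 Compound-treated yeast growth, normalised to vehicle controls. Strain bears defined DNA repair mutations.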

[7] = at 5.0 µM (retest, dose inferred, filed as 0.5)
[8] = at 50.0 µM (retest, dose inferred, filed as 5.0)

SMILES | growth inhibition [1, 7] | growth inhibition [1, 8] | growth inhibition ([1]; at 50.0 µM) | growth inhibition [2, 7] | growth inhibition [2, 8] | growth inhibition ([2]; at 50.0 µM) | growth inhibition [3, 7] | growth inhibition [3, 8] | growth inhibition ([3]; at 50.0 µM) | growth inhibition [4, 7] | growth inhibition [4, 8] | growth inhibition ([4]; at 50.0 µM) | growth inhibition [5, 7] | growth inhibition [5, 8] | growth inhibition ([5]; at 50.0 µM) | growth inhibition [6, 7] | growth inhibition [6, 8] | growth inhibition ([6]; at 50.0 µM)
CC1C[N+](C)(C)C(C)C(=O)C1(c1ccccc1)c1ccccc1 (stereo not given) | -9% | 2% | 6.6% | -2% | 2% | 10.9% | -23% | 3% | -10.3% | -1% | -2% | -13.4% | -4% | -2% | 28.2% | -6% | -4% | 19.1%
CCCCCC(CCCCC)OC(=O)CCN(CCCCC)CCCCC | 2% | 81% (active) | 74% (active) | 6% | 86% (active) | 46.1% | 14% | 97% (active) | 84% (active) | 5% | 75% (active) | 72% (active) | 1% | 87% (active) | 51.9% | 3% | 94% (active) | 68.9%
S=C1C(=Nc2ccccc2)N(c2ccccc2)/C(=N\c2cccc[n+]2Cc2ccccc2)N1c1ccccc1 | -17% | 89% (active) | 96.6% (active) | -10% | 99% (active) | 97.9% (active) | -1% | 72% (active) | 98.7% (active) | -17% | 48% | 94.5% (active) | -20% | 85% (active) | 98% (active) | -23% | 96% (active) | 98.2% (active)
Cc1cccc(NC(=O)c2cc3cc(N=Nc4ccccc4Cl)ccc3oc2=O)c1 | 6% | 6% | 78.5% (active) | -2% | -2% | 70% (active) | 22% | 22% | 75.4% (active) | 3% | 3% | 35% | 6% | 6% | 78.3% (active) | 7% | 7% | 70.7% (active)
Nc1nnc(Cc2ccc(Br)cc2)o1 | -8% | 0% | 21.3% | 1% | -6% | 13.9% | -3% | 12% | 24.3% | 10% | -2% | 71.5% (active) | 4% | 6% | -13.8% | -12% | 4% | 58.3%
